# Data reported in PMC5540273 (PLoS ONE, 2017).
# Legend:
# Details in all cases: concentration: 1 μM, replicates: in singlicate; n = 1
# IKK-alpha = tested on: T1, IKK-alpha
# T1 construct: gene CHUK
# IKK-beta = tested on: T2, IKK-beta
# T2 construct: gene IKBKB
# IKK-epsilon = tested on: T3, IKK-epsilon
# T3 construct: gene IKBKE
# INSRR = tested on: INSRR
# INSR = tested on: INSR
# IRAK1 = tested on: IRAK1
# IRAK3 = tested on: IRAK3
# IRAK4 = tested on: IRAK4
# ITK = tested on: ITK
# [1] = tested on: JAK1(JH1domain-catalytic)
# [2] = tested on: JAK1(JH2domain-pseudokinase)
# [3] = tested on: JAK2(JH1domain-catalytic)
# [4] = tested on: JAK3(JH1domain-catalytic)
# JNK1 = tested on: T4, JNK1
# T4 construct: gene MAPK8
# JNK2 = tested on: T5, JNK2
# T5 construct: gene MAPK9
# JNK3 = tested on: T6, JNK3
# T6 construct: gene MAPK10
# KIT-autoinhibited = tested on: KIT-autoinhibited
# KIT = tested on: KIT
# LATS1 = tested on: LATS1
# LATS2 = tested on: LATS2
# 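Note: KINOMEscan kinase panel screen.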
Structure (SMILES),%Inh (IKK-alpha) [%],%Inh (IKK-beta) [%],%Inh (IKK-epsilon) [%],%Inh (INSRR) [%],%Inh (INSR) [%],%Inh (IRAK1) [%],%Inh (IRAK3) [%],%Inh (IRAK4) [%],%Inh (ITK) [%],%Inh [1] [%],%Inh [2] [%],%Inh [3] [%],%Inh [4] [%],%Inh (JNK1) [%],%Inh (JNK2) [%],%Inh (JNK3) [%],%Inh (KIT-autoinhibited) [%],%Inh (KIT) [%],%Inh (LATS1) [%],%Inh (LATS2) [%]
Fc1cc(Cl)ccc1Nc1ccnc2cc(-c3ccc(CN4CCOCC4)o3)ccc12 [GW560109],43,37,0,5,0,33,27,31,1,0,0,35,0,29,23,15,22,100,0,0
COc1ccc(NC(=O)c2ccoc2)cc1-c1ccc(C(=O)NCC2CC2)cc1 [GW810437],0,0,0,0,10,6,0,0,4,0,0,47,0,23,23,11,17,0,12,0
O=C(Nc1n[nH]c2nc(-c3cccc(O)c3)ccc12)C1CC1 [SB-711805],0,0,0,0,0,0,0,0,0,0,21,29,0,25,8,5,13,30,0,1
Nc1ncnc2scc(-c3ccc(NC(=O)Cc4cc(F)ccc4F)cc3)c12.O=C(O)C(F)(F)F [SB-731254-M],4,0,45,65,15,0,16,0,0,0,49,27,0,35,19,18,87,100,13,36
Cl.N#CCc1ccc(Nc2nccc(Nc3ccc(Oc4ccccc4)cc3)n2)cc1 [GW639905],39,45,14,4,0,42,62,32,0,57,0,85,0,38,31,23,0,97.4,5,0
CN(C)CCOc1ccc(-c2cc(-c3ccc(Cl)c(O)c3)c(-c3ccncc3)[nH]2)cc1.Cl.Cl [SB-684387],9,82,30,0,14,16,0,0,0,20,23,33,10,3,34,36,2,5,0,30
Cc1ccc(O)cc1Nc1ccnc2cc(-c3ccc(CN4CCCCC4)o3)ccc12 [GW557777],0,0,0,4,0,0,0,0,56,1,7,0,15,0,0,0,56,100,0,22
CCOc1nccc(-c2c(-c3ccc(F)cc3)ncn2C2CCNCC2)n1 [SB-249175],0,0,6,4,10,45,11,6,0,29,0,26,26,58,89,90.2,8,17,0,29
COc1cc(Nc2nccc(N3CCC(NC(=O)Nc4ccc5c(c4)OCO5)C3)n2)cc(OC)c1OC (centres unmarked) [GSK1379766],27,11,29,0,25,80,85,44,10,12,47,89,0,34,0,35,5,66,0,12
CC(C)NCC(Cc1ccccc1)NC(=O)c1cc(Br)c(-c2ccnc3[nH]ccc23)s1.Cl.Cl (centres unmarked) [GSK1383281],0,23,30,0,0,15,2,12,3,35,0,71,82,28,12,12,0,50,100,70
CN(c1ccc2c(c1)nc(NCc1ccccc1)n2C)c1ccnc(Nc2ccc(CS(C)(=O)=O)cc2)n1.Cl [GW811603],0,0,0,44,10,0,0,0,0,12,0,60,99.2,65,40,47,80,100,0,0
CC(C)c1nc(-c2cccc(NS(=O)(=O)c3c(F)cccc3F)c2)c(-c2ccnc(Nc3ccc(N4CCOCC4)nc3)n2)s1.Cl [GSK1723980],0,0,39,0,0,0,1,6,95.7,0,44,36,92.3,23,31,7,0,99.9,4,0
CS(=O)(=O)c1cccc(CNc2nc(Nc3ccc4c(c3)CCC(=O)N4)ncc2C(F)(F)F)c1,0,0,48,20,16,0,22,0,0,50,94.3,99.6,100,49,27,48,30,44,0,0
COc1cccc(-c2nc(-c3ccccc3)[nH]c2-c2ccncc2)c1 [SB-610250],33,35,0,0,5,48,0,46,15,23,12,17,0,30,83,90,0,0,45,0
CC(C)c1nc(-c2ccc(F)c(NS(=O)(=O)c3c(F)cccc3F)c2)c(-c2ccnc(Nc3ccc(N4CCOCC4)nc3)n2)s1 [GSK1804250],0,0,23,2,11,0,3,0,9,17,0,4,69,32,70,77,0,97.8,0,0
Cc1ccc(Nc2ccnc(Nc3ccc(C)c(F)c3)n2)cc1O.Cl [GW582868],38,18,0,0,0,42,76,25,9,29,62,48,0,31,16,12,3,93.8,0,0
